Results as given in PubChem BioAssay AID603 (National Center for Advancing Translational Sciences (NCATS), 2007).
Among all 71,000 compounds or so, about 180 (0.25%) were called active. Calls follow the shape of the dose curve; as a rule, active = well fitted curve in the direction sought with a large enough effect; inconclusive = small, poorly fitted or top-dose-only effect; inactive = flat fitted curve, though single readings scatter. What follows is part of a selection rich in actives, with near analogues and random picks from the rest.

What follows are compounds tested on DNA polymerase III holoenzyme (E. coli) (assay: qHTS Assay for Inhibitors of DNA Polymerase III Holoenzyme System). Conditions: reconstituted DNA polymerase III holoenzyme replication, biochemical; series mostly up to 57.1 µM; activity change, negative = inhibition: at the top concentration.
Protocol: NIH Molecular Libraries Screening Centers Network [MLSCN]
NIH Chemical Genomics Center [NCGC]
Assay Provider: Charles McHenry, University of Colorado
E. coli DNA polymerase III holoenzyme complex was assayed for DNA production by fluorescent detection of the double-stranded DNA product with PicoGreen dye. The holoenzyme complex was reconstituted from the following purified protein components: DNA Polymerase III, beta subunit processivity factor, SSB single-stranded DNA binding protein, and Primase. Single-stranded, circular M13Gori was used as a substrate with dNTPs and NTPs also supplied to the substrate reagent. Compounds from the NCGC collection were incubated with the holoenzyme mixture for 15 min at room temperature to allow binding to occur, and then the reaction was started by the addition of substrate. After 30 min incubation at room temperature, PicoGreen solution containing EDTA was added to stop the reaction and to visualize the double-stranded DNA produced. Reaction progress was measured in a ViewLux CCD imager in fluorescence intensity mode by using 480 nm excitation and 540 nm emission filter set.
NCGC Assay Protocol Summary:
Buffer. 50 mM Hepes-KOH, pH 7.5, 5 % Glycerol, 0.02% NP40, 30 mM potassium;
glutamate, 1.5 mM Magnesium Acetate, 16 uM TCEP.
Buffer in columns 3 and 4 as negative control (no enzyme).
Substrate solution: 5 uM each dATP, dGTP, dCTP and TTP, 50 uM each GTP, CTP, UTP and 200 uM ATP, 1.4 nM M13gori (final concentrations).
Enzyme: 154 nM SSB, 2 nM Primase, 1 nM Beta, 0.35 nM Pol III (final concentrations).
PicoGreen/EDTA: 10 mM Tris-HCl, 10 mM EDTA, 5 uM PicoGreen (final concentrations).
Control titration: ChemBridge 5805060 (from 10 mM, then 1:2, in duplicate) was pin-transferred to upper half of column 2.
Three uL of holoenzyme mixture were dispensed to 1536-well Greiner black solid bottom plates. Compounds and controls (23 nL) were transferred via Kalypsys PinTool. The plates were incubated for 15 min at room temperature, and then 1 uL of substrate solution was added to start the reaction. After room temperature incubation for 35 minutes, 1 uL of PicoGreen solution was added to each well and the plates were read 480 nm excitation and 540 nm emission using ViewLux (Perkin-Elmer) High-throughput CCD imager and fluorescence protocol settings.
Keywords: NIH Roadmap, MLSCN, MLI, MLSMR, qHTS, NCGC, DNA Polymerase III, DNAPol3, DNAPoly3, DNA replication targets
% is scaled to controls: 0 for no effect and ±100 for the full control effect.

Compound	activity change, negative = inhibition	Potency
O=C(NCCCN1CCCCCC1)c1ccc(N2CCCC2=O)cc1	-2.7% (inactive)	
CCCn1c(-c2ccc(F)cc2)nc2c(NCC3CCCN3CC)nc(C)nc21 (configuration not stated)	-1.2% (inactive)	
O=C(Cn1nnc(-c2ccc3c(c2)OCO3)n1)NCc1ccco1	-4% (inactive)	
Cc1ccnc(N)c1	-0.2% (inactive)	
Cc1c(NC(=O)C(C)OC(=O)c2cc3c4ccccc4n(C)c3s2)c(=O)n(-c2ccccc2)n1C (configuration not stated)	-9% (inactive)	
Cc1cc(C)cc(NC(=O)C2CCN(c3nc(C)cc(C)n3)CC2)c1	-1.5% (inactive)	
N#Cc1c(N)sc2c1CCN(C(=O)OCc1ccccc1)C2	-0.3% (inactive)	
Oc1ccc(Cn2cc[nH]c2=S)cc1	-0.6% (inactive)	
CS(=O)(=O)N1CCC2(CC1)CN(c1ccncc1)C2	-4.4% (inactive)	
O=C(O)/C(=C/c1c(C(=O)O)[nH]c2cc(Cl)cc(Cl)c12)c1ccccc1		31.6 µM (active)
CN(C)CCCNC(=O)c1ccc2[nH]c3ccccc3c2c1	-5.1% (inactive)	
O=C(Nc1c(-c2ccccc2)nc2c(Br)cc(Br)cn12)c1ccco1	inactive	
OCCNCCCCOc1ccccc1F	-4.9% [at 11.4 µM] (inactive)	
COc1ccccc1CNc1ncncc1-c1cccnc1	-5.7% (inactive)	
FC(F)(F)c1ccccc1-c1nc(-n2ccnc2)c2ccccc2n1	-4.4% (inactive)	
O=C(Nc1ccon1)c1cccc(Cl)c1	-2.9% (inactive)	
CN1CCCC(OC(=O)COc2ccc(Br)cc2)C1 (configuration not stated)	-3.3% (inactive)	
CC(C)C[C@H](NC(=O)NCCc1ccc(Cl)cc1)C(=O)O	0.4% (inactive)	
COc1ccccc1CNc1ncnc2ccc(-c3c(C)noc3C)cc12	-1.2% (inactive)	
COc1ccc(OCC(=O)N2CCN(C(=O)c3cccs3)CC2)cc1	-3.6% (inactive)	
CC(=O)NC(C)c1nc2ccccc2n1Cc1ccccc1F (configuration not stated)	-0.1% (inactive)	
Cc1cn(C2C=CC(CO)O2)c(=O)[nH]c1=O (configuration not stated)	0% (inactive)	
COc1cc(=O)[nH]c(=O)n1C(=O)Cc1ccccc1	-6% (inactive)	

Compound	activity change, negative = inhibition	Potency
CC(Cc1ccccc1)C(=O)N(C)Cc1ccccc1 (configuration not stated)	6.7% (inactive)	
C/C(=C\c1ccco1)C1Nc2cccc3cccc(c23)N1		3.16 µM (active)
Nc1nonc1C(=O)NCCc1ccccc1	-6.7% (inactive)	
CC(C)NC(=O)CCCn1c(=S)[nH]c2cc3c(cc2c1=O)OCO3	-4.2% (inactive)	
COc1cccc(NC(=O)Cn2cnc3sc(C)c(S(=O)(=O)N4CCN(C)CC4)c3c2=O)c1	-5.3% (inactive)	
Cc1cc(Nc2ccc(Br)cc2F)n2ncnc2n1	-4.2% (inactive)	
O=C1CN(C(=O)COC(=O)C2CC(=O)N(Cc3ccco3)C2)c2ccccc2N1 (configuration not stated)	-5.6% (inactive)	
COc1ccc(C)c(Cn2c(-c3nonc3N)nc3ccccc32)c1	3.6% (inactive)	
CCc1nnc(NS(=O)(=O)c2ccc(NS(=O)(=O)c3ccccc3)cc2)s1	-14.1% (inactive)	
C[N+]1(CCN=C=NC2CCCCC2)CCOCC1	-1.6% [at 11.4 µM] (inactive)	
CCCCSc1nc2c(c(=O)n1CC)SC(C)C2 (configuration not stated)	-8.4% (inactive)	
N#Cc1ccccc1-c1ccc2ncnc(NCc3cccnc3)c2c1	-7.4% (inactive)	
COC(=O)c1ccccc1NC(=O)C1CCN(S(=O)(=O)c2cc(OC)ccc2OC)CC1	-4.8% (inactive)	
O=C(CSc1nc(-c2ccco2)cc(C(F)(F)F)n1)N1CCc2ccccc2C1	4.6% (inactive)	
COc1ccccc1NC(=O)C1=C(C)Nc2nnnn2C1c1cccc(Br)c1 (configuration not stated)	-0.8% (inactive)	
Cc1noc(C)c1-c1nccc(N2CCOCC2)n1	-4.8% (inactive)	
CCNC(=S)NCC	9.5% (inactive)	
Cc1ccccc1C(=O)NCCN=C1NS(=O)(=O)c2ccccc21	2.9% (inactive)	
CCOC(=O)c1nnn(CC(=O)Nc2cccc(F)c2)c1C(=O)OCC	-1% (inactive)	
CCOc1cc(-c2nc3cc(C)ccn3c2NCC2CCCO2)ccc1O (configuration not stated)	-6.1% (inactive)	
COc1ccccc1N1CCN(C(=O)Cn2nnc(-c3cccs3)n2)CC1	-2.6% (inactive)	
c1ccc2cc3[nH]c(CN4CCCCC4)nc3cc2c1	-7.3% (inactive)	
CCN1CCCC1CNC(=O)c1cc2c(=O)n(C)c3ccccc3c2n1C (configuration not stated)		25.1 µM (active)

Compound	activity change, negative = inhibition	Potency
Cc1c(C)c2c(c(C)c1O)CC[C@@](C)(CN1CCN(c3cc(N4CCCC4)nc(N4CCCC4)n3)CC1)O2	6.2% (inactive)	
Cc1cccc(N2CCN(C(=O)c3cc4c(=O)[nH]c5ccccc5c4n3C)CC2)c1C	-6.2% (inactive)	
COCCn1nnnc1C(c1ccccc1Cl)N1CCN(c2ccccc2OC)CC1 (configuration not stated)	-7.9% (inactive)	
O=C(Oc1ccc2c(c1)CN(Cc1ccccc1)CO2)c1ccccc1	-3% [at 11.4 µM] (inactive)	
CCC(C)(C)n1nnnc1C(c1cccs1)N1CCN(c2nc3ccccc3s2)CC1 (configuration not stated)	-3.1% (inactive)	
O=C(C1CCCO1)N1CCC(c2nc3ccccc3[nH]2)CC1 (configuration not stated)	-5.1% (inactive)	
CCN(CC)S(=O)(=O)c1ccc(NC(=O)CN(c2cccc(F)c2)S(C)(=O)=O)cc1	-3.6% (inactive)	
N#CC1=C(N)Oc2cc(O)ccc2C1C1CCCCC1 (configuration not stated)	-6.4% (inactive)	
O=C(O)c1c(Br)c(Br)c(Br)c(Br)c1C1c2ccc(O)cc2Oc2cc(O)ccc21		0.0251 µM (active)
COc1ccc(C(=O)N2CCC3(CC2)CCN(c2ccccn2)CC3)cc1	-5.7% (inactive)	
CCOC(=O)C1Cn2c(nc3c(c2=O)C(C)(CC)Cc2ccccc2-3)S1 (configuration not stated)	2.7% (inactive)	
O=C(CSc1nnc(-c2ccncc2)n1C1CCCCC1)Nc1ccccc1	-3% (inactive)	
O=C(c1ccc(O)cc1)c1ccc(C(=O)O)c(C(=O)O)c1	-2.9% (inactive)	
COc1ccc(S(=O)(=O)Nc2ccc3c(c2)OCO3)cc1Cl	-1.3% (inactive)	
COc1ccc(Cn2cccc(NC(=O)Nc3ccc(C#N)cc3)c2=O)cc1	-2.6% (inactive)	
CC(=O)O[C@]1(C(C)=O)CC[C@@H]2[C@@H]3C=C(C)C4=CC(=O)CC[C@@]4(C)[C@H]3CC[C@]21C	1% [at 25.6 µM] (inactive)	
O=C(O)CC(C(=O)O)C(CC(=O)O)C(=O)O (configuration not stated)	-4% (inactive)	
O=C(Nc1ccn(Cc2ccc(F)cc2)n1)c1ccncc1	2.3% (inactive)	
Cc1nc2cnc(N3CCN(C)CC3)nc2n(C[C@H]2CCCO2)c1=O	-13.3% (inactive)	
O=C(CN1CCOc2ccccc21)N1CCC(Cc2ccccc2)CC1	0.5% (inactive)	
O=C(OCC(COC(=O)c1ccccc1)(COC(=O)c1ccccc1)COC(=O)c1ccccc1)c1ccccc1	0.5% (inactive)	
